Experimental findings from PubChem BioAssay (EPA / NIEHS) are described below.

Where “and” joins values, the source holds several entries; their conditions need not be identical. Equal entries are not always repeated. The source holds several records for some structures; these can differ, active in one and inactive in another. Calls of active or inactive are those of the source. How the source made its calls: active means hit-call score of the fitted dose curve at least 0.9, where 1 is the maximum; inactive means score below 0.9.

One assay in a line: IUF_NPC1b_proliferation_BrdU_72hr: Leibniz Research Institute for Environmental Medicine (IUF) 72-hour Neural Progenitor Cell Bromodeoxyuridine (BrdU) Proliferation Assay (NPC1b) (AID 2284207). The method in brief:
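Proliferation of primary human neural progenitor cells: 72 h compound treatment at 37C, 5% CO2, pH 7.2-7.6, in EGF/FGF-containing medium. Readout is BrdU uptake (last 16 h) by chemiluminescent ELISA, normalised to DMSO.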
As to `CCCCC(CC)COC(=O)c1ccccc1C(=O)OCC(CC)CCCC` (configuration not stated), the result was inactive.

In the case of `COC(=O)N(OC)c1ccccc1COc1ccn(-c2ccc(Cl)cc2)n1`, the AC50 was 4.1 µM (active).

Take `CC(C)(C)c1ccc(CSc2cnn(C(C)(C)C)c(=O)c2Cl)cc1`: the AC50 is 0.0138 µM (active).

For `N#Cc1nn(-c2c(Cl)cc(C(F)(F)F)cc2Cl)c(N)c1S(=O)C(F)(F)F` (configuration not stated), the outcome was inactive.

For the compound `Cc1ccc(-c2c(Cl)nc(C#N)n2S(=O)(=O)N(C)C)cc1`, the AC50 is 74.2 µM (active).

In the case of `CCCCOC(=O)c1ccccc1C(=O)OCCCC`, the call was inactive.

Turning to `CN(C)C(=S)SSC(=S)N(C)C`, the AC50 was 50.1 µM (active).

With `CNC(=O)ON=CC(C)(C)SC`, the outcome was inactive.

With `COP(N)(=O)SC` (configuration not stated), the result was inactive.

On to `CCOc1cc(Oc2ccc(C(F)(F)F)cc2Cl)ccc1[N+](=O)[O-]`, for which the compound was classed as inactive.

On to `CO/C=C(/C(=O)OC)c1ccccc1Oc1cc(Oc2ccccc2C#N)ncn1`, for which the compound was classed as inactive.

As for `COP(=S)(OC)Oc1nc(Cl)c(Cl)cc1Cl`, the call was inactive.

Consider `C=CC1(C)OC(=O)N(c2cc(Cl)cc(Cl)c2)C1=O` (configuration not stated), for which the compound was classed as inactive.

Regarding `CCOC(=O)CC(SP(=S)(OC)OC)C(=O)OCC` (configuration not stated), the call was inactive.

The next assay in a line: IUF_NPC1a_proliferation_area_72hr: Leibniz Research Institute for Environmental Medicine (IUF) 72-hour Neural Progenitor Cell Proliferation Area Assay (NPC1a) (AID 2284208). The method in brief: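 Spheres of 0.3 mm are plated singly in growth-factor medium and exposed from day 0. After three days at 37C and 5% CO2, sphere area is measured by phase contrast imaging, with activity referenced to DMSO.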
With `CCCCC(CC)COC(=O)c1ccccc1C(=O)OCC(CC)CCCC` (configuration not stated), the compound was called inactive.

For `COC(=O)N(OC)c1ccccc1COc1ccn(-c2ccc(Cl)cc2)n1`, the AC50 is 1.44 µM (active).

In the case of `CC(C)(C)c1ccc(CSc2cnn(C(C)(C)C)c(=O)c2Cl)cc1`, the half-maximal activity concentration (AC50) was 0.0126 µM (active).

As to `N#Cc1nn(-c2c(Cl)cc(C(F)(F)F)cc2Cl)c(N)c1S(=O)C(F)(F)F` (configuration not stated), the call was inactive.

On to `Cc1ccc(-c2c(Cl)nc(C#N)n2S(=O)(=O)N(C)C)cc1`, for which the AC50 is 74.1 µM (active).

For `CCCCOC(=O)c1ccccc1C(=O)OCCCC`, the result was inactive.

For the compound `CN(C)C(=S)SSC(=S)N(C)C`, the AC50 is 67.2 µM (active).

For the compound `CNC(=O)ON=CC(C)(C)SC`, the call was inactive.

On to `COP(N)(=O)SC` (configuration not stated), for which the compound was called inactive.

For `CCOc1cc(Oc2ccc(C(F)(F)F)cc2Cl)ccc1[N+](=O)[O-]`, the outcome was inactive.

As for `CO/C=C(/C(=O)OC)c1ccccc1Oc1cc(Oc2ccccc2C#N)ncn1`, the half-maximal activity concentration (AC50) was 60.2 µM (active).

For `COP(=S)(OC)Oc1nc(Cl)c(Cl)cc1Cl`, the result was inactive.

For the compound `C=CC1(C)OC(=O)N(c2cc(Cl)cc(Cl)c2)C1=O` (configuration not stated), the compound was called inactive.

Consider `CCOC(=O)CC(SP(=S)(OC)OC)C(=O)OCC` (configuration not stated), for which the compound was called inactive.

The next assay in a line: IUF_NPC1_viability_72hr: Viability Assessment at 72 hours in the Leibniz Research Institute for Environmental Medicine (IUF) Neural Progenitor Cell Proliferation Assay (NPC1) (AID 2284209). The method in brief: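 Human fetal-cortex neural progenitor spheres (0.25–0.35 mm, one per well) grown in EGF/FGF proliferation medium at 37C, pH 7.2-7.6, exposed 72 h without renewal; viability read as alamar blue resazurin-to-resorufin fluorescence relative to DMSO.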
Take `CCCCC(CC)COC(=O)c1ccccc1C(=O)OCC(CC)CCCC` (configuration not stated): the call was inactive.

`COC(=O)N(OC)c1ccccc1COc1ccn(-c2ccc(Cl)cc2)n1`: the AC50 was 7.52 µM (active).

As to `CC(C)(C)c1ccc(CSc2cnn(C(C)(C)C)c(=O)c2Cl)cc1`, the outcome was inactive.

Regarding `N#Cc1nn(-c2c(Cl)cc(C(F)(F)F)cc2Cl)c(N)c1S(=O)C(F)(F)F` (configuration not stated), the outcome was inactive.

For `Cc1ccc(-c2c(Cl)nc(C#N)n2S(=O)(=O)N(C)C)cc1`, the AC50 is 83 µM (active).

Turning to `CCCCOC(=O)c1ccccc1C(=O)OCCCC`, the compound was classed as inactive.

As to `CN(C)C(=S)SSC(=S)N(C)C`, the AC50 was 74.6 µM (active).

Consider `CNC(=O)ON=CC(C)(C)SC`, for which the call was inactive.

Take `COP(N)(=O)SC` (configuration not stated): the compound was called inactive.

For `CCOc1cc(Oc2ccc(C(F)(F)F)cc2Cl)ccc1[N+](=O)[O-]`, the outcome was inactive.

For the compound `CO/C=C(/C(=O)OC)c1ccccc1Oc1cc(Oc2ccccc2C#N)ncn1`, the outcome was inactive.

As for `COP(=S)(OC)Oc1nc(Cl)c(Cl)cc1Cl`, the compound was called inactive.

As to `C=CC1(C)OC(=O)N(c2cc(Cl)cc(Cl)c2)C1=O` (configuration not stated), the outcome was inactive.

As for `CCOC(=O)CC(SP(=S)(OC)OC)C(=O)OCC` (configuration not stated), the result was inactive.

The nature of another assay: CCTE_Mundy_HCI_Cortical_Synap_Neur_Matur_NeuriteSpotCountPerNeuriteLength: CCTE's Synaptogenesis and Neurite Maturation Assay in rat cortical cells for Neurite Spot Count per Neurite Length, Mundy Lab (AID 2284210). The method in brief: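 Primary rat cortical neurons, compound exposure DIV 7–12, 288.33 h endpoint. Hoechst, anti-MAP2 and anti-synaptophysin labelling; neurite-associated puncta per neurite length scored by automated imaging relative to DMSO controls.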
Regarding `CCCCC(CC)COC(=O)c1ccccc1C(=O)OCC(CC)CCCC` (configuration not stated), the AC50 is 8.06 µM (active) and 7.58 µM (active).

For the compound `COC(=O)N(OC)c1ccccc1COc1ccn(-c2ccc(Cl)cc2)n1`, the AC50 is 0.0823 µM (active).

Regarding `CC(C)(C)c1ccc(CSc2cnn(C(C)(C)C)c(=O)c2Cl)cc1`, the AC50 is 0.000994 µM (active).

With `N#Cc1nn(-c2c(Cl)cc(C(F)(F)F)cc2Cl)c(N)c1S(=O)C(F)(F)F` (configuration not stated), the AC50 was 15 µM (active).

As for `Cc1ccc(-c2c(Cl)nc(C#N)n2S(=O)(=O)N(C)C)cc1`, the AC50 is 73.3 µM (active).

Take `CCCCOC(=O)c1ccccc1C(=O)OCCCC`: the AC50 is 84.1 µM (active).

`C=CCC1=C(C)[C@@H](OC(=O)[C@@H]2[C@@H](C=C(C)C)C2(C)C)CC1=O`: the AC50 is 20.5 µM (active).

Regarding `CN(C)C(=S)SSC(=S)N(C)C`, the AC50 is 0.0765 µM (active).

As for `CNC(=O)ON=CC(C)(C)SC`, the compound was called inactive.

Turning to `C=CCC1=C(C)C(OC(=O)C2C(C=C(C)C)C2(C)C)CC1=O` (configuration not stated), the compound was called inactive.

Turning to `COP(N)(=O)SC` (configuration not stated), the compound was classed as inactive.

Regarding `CCOc1cc(Oc2ccc(C(F)(F)F)cc2Cl)ccc1[N+](=O)[O-]`, the AC50 was 14.3 µM (active).

For `CO/C=C(/C(=O)OC)c1ccccc1Oc1cc(Oc2ccccc2C#N)ncn1`, the AC50 was 5.11 µM (active).

`CCCCNC(=O)n1c(NC(=O)OC)nc2ccccc21`: the outcome was inactive.

On to `C=CC1(C)OC(=O)N(c2cc(Cl)cc(Cl)c2)C1=O` (configuration not stated), for which the compound was called inactive.

Consider `CCOC(=O)CC(SP(=S)(OC)OC)C(=O)OCC` (configuration not stated), for which the outcome was inactive.

The next assay is described as follows: CCTE_Mundy_HCI_Cortical_Synap_Neur_Matur_BPCount: CCTE's Synaptogenesis and Neurite Maturation Assay in rat cortical cells for Branch Point Count, Mundy Lab (AID 2284211). The method in brief: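 Branch point number is quantified by automated imaging of fluorescently labelled neurites and synapses in rat primary cortical neurons exposed from DIV 7 to DIV 12. Activity is analysed relative to DMSO negative control.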
Regarding `CCCCC(CC)COC(=O)c1ccccc1C(=O)OCC(CC)CCCC` (configuration not stated), the AC50 was 3.03 µM (active).

`COC(=O)N(OC)c1ccccc1COc1ccn(-c2ccc(Cl)cc2)n1`: the AC50 is 0.0563 µM (active).

For the compound `CC(C)(C)c1ccc(CSc2cnn(C(C)(C)C)c(=O)c2Cl)cc1`, the AC50 is 0.000559 µM (active).

Turning to `N#Cc1nn(-c2c(Cl)cc(C(F)(F)F)cc2Cl)c(N)c1S(=O)C(F)(F)F` (configuration not stated), the compound was called inactive.

Take `Cc1ccc(-c2c(Cl)nc(C#N)n2S(=O)(=O)N(C)C)cc1`: the AC50 was 71.1 µM (active).

Take `CCCCOC(=O)c1ccccc1C(=O)OCCCC`: the AC50 was 50 µM (active).

As to `C=CCC1=C(C)[C@@H](OC(=O)[C@@H]2[C@@H](C=C(C)C)C2(C)C)CC1=O`, the AC50 is 26.6 µM (active).

As to `CN(C)C(=S)SSC(=S)N(C)C`, the AC50 was 0.0767 µM (active).

Turning to `CNC(=O)ON=CC(C)(C)SC`, the compound was called inactive.

`C=CCC1=C(C)C(OC(=O)C2C(C=C(C)C)C2(C)C)CC1=O` (configuration not stated): the compound was classed as inactive.

As for `COP(N)(=O)SC` (configuration not stated), the half-maximal activity concentration (AC50) is 0.0258 µM (active) and the result was inactive.

Take `CCOc1cc(Oc2ccc(C(F)(F)F)cc2Cl)ccc1[N+](=O)[O-]`: the AC50 is 14.8 µM (active).

As to `CO/C=C(/C(=O)OC)c1ccccc1Oc1cc(Oc2ccccc2C#N)ncn1`, the AC50 is 3.25 µM (active).

On to `COP(=S)(OC)Oc1nc(Cl)c(Cl)cc1Cl`, for which the AC50 is 24.8 µM (active).

`CCCCNC(=O)n1c(NC(=O)OC)nc2ccccc21`: the AC50 was 15 µM (active).

For the compound `C=CC1(C)OC(=O)N(c2cc(Cl)cc(Cl)c2)C1=O` (configuration not stated), the compound was classed as inactive.

As to `CCOC(=O)CC(SP(=S)(OC)OC)C(=O)OCC` (configuration not stated), the AC50 is 50 µM (active) and the outcome was inactive.

In general, AC50 refers to the midpoint of the concentration-response curve, whichever way the signal moves.
